Casp6 inh: blocks human caspase-6 cleavage activity; P55212; purified caspase-6, Z-VEID-R110 cleavage fluorescence; inhibition, % at 12.5 µM; 350,000 tested, 0.53% active;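 active = mean inhibition across replicates at least about 35%, with every replicate also reaching that limit, limit read from the data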;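 also: 0% = median of neutral control wells and 100% = no fluorescence left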
SIRT5 inh: blocks human SIRT5 desuccinylation of peptide; Q9NXA8; Purified SirT5, succinyl-peptide AMC, trypsin-coupled fluorescence; inhibition, % at 15 µM; 330,000 tested, 1.1% active; AID 652115; in the data active = inhibition above about 15%
Target sequence (Q9NXA8 whole entry, looked up): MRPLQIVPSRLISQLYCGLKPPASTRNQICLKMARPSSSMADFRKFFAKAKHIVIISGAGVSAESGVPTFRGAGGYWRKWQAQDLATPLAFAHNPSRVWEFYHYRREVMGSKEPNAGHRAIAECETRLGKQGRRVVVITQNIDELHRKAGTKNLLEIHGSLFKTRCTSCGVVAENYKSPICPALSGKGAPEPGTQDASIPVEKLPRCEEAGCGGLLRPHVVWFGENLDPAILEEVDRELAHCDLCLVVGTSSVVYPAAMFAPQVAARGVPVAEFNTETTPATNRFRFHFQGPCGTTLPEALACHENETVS
GSIS activator: GLuc luminescence reporter in INS-1E cells, primary screen for activators of glucose-dependent secretion of insulin; activation, % at 16.6 µM; INS-1E GLuc reporter insulin secretion, 2-3 h; 370,000 tested, 0.61% active;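 active = lowest replicate activation of at least 40%, so every replicate reaches that level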;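 also: 0% = median of neutral control wells and 100% = median of IBMX positive control wells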
ERAP1 inh: inhibitors of human ERAP1 aminopeptidase. 340,000 tested, 0.15% active. inhibition, % at 10.7 µM. Q9NZ08. recombinant ERAP1, Leu-AMC fluorescence, 60 min;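 active = mean replicate inhibition of at least 30%, or all replicates individually reaching that 30% level; inactive = mean below 30% and not every replicate reaching it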;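 also: 0% = neutral control wells and 100% = L-leucinethiol positive control wells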
FGF22 binding: FGF22 (human) thermal shift binding. Q9HCT0. recombinant FGF22 thermal shift, SYPRO orange fluorescence; percent of sucrose octasulfate shift, DMSO zero. activity (Tm shift, normalised), % at 9.99 µM. 340,000 tested, 1.5% active;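 active = mean Tm shift, scaled 0 neutral to 100 positive control, at about 1.3% or above, every replicate too, limit read from the data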
An asterisk follows results filed as active. Compounds with a hit are over-represented: about 3.3% of the library has one in this group of screens.

Screening COC(=O)c1c(NC(=O)c2cccc([N+](=O)[O-])c2)sc(C(N)=O)c1C returned Casp6 inh 2.6, SIRT5 inh -4.7, GSIS activator 9.3, ERAP1 inh -5.5 and FGF22 binding -0.1.
`O=C(c1ccc(F)cc1)N1CC(=O)N2[C@H](C1)[C@@H](c1ccc(C#CCC3CCCC3)cc1)[C@@H]2CO` gave Casp6 inh 0.5, SIRT5 inh -2.8, GSIS activator 7.5, ERAP1 inh 2.9 and FGF22 binding 0.0.
COC1=C(Br)C(=O)c2ncccc2C1=O was read as Casp6 inh 97.9*, SIRT5 inh 4.3, GSIS activator 4.8, ERAP1 inh 1.4 and FGF22 binding -0.6.
`CO[C@H]1CN(C)C(=O)c2ccc(NC(=O)Nc3ccccc3)cc2OC[C@H](C)N(C(=O)Nc2c(C)noc2C)C[C@@H]1C` gave Casp6 inh -0.8, SIRT5 inh -1.5, GSIS activator 2.7, ERAP1 inh -1.6 and FGF22 binding 0.0.
For CCC(C)NC(=S)N1CCN(Cc2ccc3c(c2)OCO3)CC1 (stereo unspecified) the results were Casp6 inh 0.6, SIRT5 inh -2.4, GSIS activator -6.2, ERAP1 inh 2.6 and FGF22 binding 43.0*.
CCC[n+]1c(C)sc2c(OC)ccc(OC)c21 was read as Casp6 inh 0.2, SIRT5 inh -0.3, GSIS activator 7.8, ERAP1 inh 51.6* and FGF22 binding 43.0*.
`O=C(NCC[C@@H]1CC[C@H](NS(=O)(=O)c2ccc(Cl)cc2)[C@@H](CO)O1)Nc1ccc(F)cc1` gave Casp6 inh -0.4, SIRT5 inh -1.7, GSIS activator 4.9 and ERAP1 inh -4.2.
`CNC[C@@H]1Oc2ccc(N(C)C)cc2CC(=O)N([C@@H](C)CO)C[C@H]1C` gave Casp6 inh -1.8, SIRT5 inh -1.4, GSIS activator 28.7, ERAP1 inh -2.3 and FGF22 binding 0.0.
For C[C@@H]1CN([C@H](C)CO)C(=O)c2cc(N(C)C)ccc2O[C@H]1CN(C)C(=O)Nc1ccc(F)cc1 the results were Casp6 inh -0.6, SIRT5 inh 33.7*, GSIS activator -8.9, ERAP1 inh 1.4 and FGF22 binding -0.2.
Screening COc1cccc(/C=C2/NC(=O)NC2=O)c1OCC(=O)Nc1ccccc1 returned Casp6 inh -6.5, SIRT5 inh -2.8, GSIS activator 6.0, ERAP1 inh -0.8 and FGF22 binding 43.4*.
Screening O=C(N/N=C\c1ccccn1)c1ccccc1O returned Casp6 inh -2.8, SIRT5 inh 3.7, GSIS activator 1.1, ERAP1 inh 3.6 and FGF22 binding 43.7*.
`Cc1nn(CC(=O)NC2CC2)c(C)c1S(=O)(=O)N(C)C` gave Casp6 inh -3.2, ERAP1 inh 1.4 and FGF22 binding 43.1*.
Screening O=C1CN(Cc2ccccc2)C[C@H]2[C@H](c3ccc(-c4ccccc4F)cc3)[C@@H](CO)N12 returned Casp6 inh 0.0, SIRT5 inh -4.3, GSIS activator -3.4 and ERAP1 inh 2.3.
For CC(=O)N1CC2(C1)[C@H](c1ccc(-c3cccc(F)c3)cc1)[C@H](CO)N2CC1CCOCC1 the results were Casp6 inh -5.9, SIRT5 inh -0.8, GSIS activator -21.1, ERAP1 inh -2.7 and FGF22 binding 0.2.
`CNC(=S)N/N=C/c1ccc(-c2ccc(Cl)c([N+](=O)[O-])c2)o1` gave Casp6 inh -0.8, SIRT5 inh -0.1, GSIS activator 46.4*, ERAP1 inh -3.6 and FGF22 binding 0.1.
For CN1C[C@@H]2[C@H](c3ccccc31)[C@H](CO)N2Cc1ccccc1Cl the results were SIRT5 inh 1.6, GSIS activator 5.8 and FGF22 binding -0.2.
For COc1ccc(S(=O)(=O)Nc2ccc3c(c2)C(=O)N([C@@H](C)CO)C[C@H](C)[C@H](CN(C)S(=O)(=O)c2ccc(Cl)cc2)O3)cc1 the results were GSIS activator 12.2 and FGF22 binding -0.6.
Nn1c(SCc2cccc(Oc3ccccc3)c2)nnc1C(F)(F)F was read as Casp6 inh 0.8, SIRT5 inh 1.2, GSIS activator -11.4, ERAP1 inh -4.4 and FGF22 binding 43.0*.
